What follows are molecules tested against NADPH oxidase 2 (Homo sapiens) (UniProt P04839) (assay: NOX2-dependent H2O2 signal modulators, primary screen, NOX inhibitor project, cell-based, HEK293-NOX2, PMA-stimulated, Amplex Red fluorescence (AID 1159; note: test concentration not given here)). Settings: 45 min, higher = more signal, called active from +8 up or from −8 down.
NADPH oxidase 2 (Homo sapiens), sequence (P04839 whole entry, looked up): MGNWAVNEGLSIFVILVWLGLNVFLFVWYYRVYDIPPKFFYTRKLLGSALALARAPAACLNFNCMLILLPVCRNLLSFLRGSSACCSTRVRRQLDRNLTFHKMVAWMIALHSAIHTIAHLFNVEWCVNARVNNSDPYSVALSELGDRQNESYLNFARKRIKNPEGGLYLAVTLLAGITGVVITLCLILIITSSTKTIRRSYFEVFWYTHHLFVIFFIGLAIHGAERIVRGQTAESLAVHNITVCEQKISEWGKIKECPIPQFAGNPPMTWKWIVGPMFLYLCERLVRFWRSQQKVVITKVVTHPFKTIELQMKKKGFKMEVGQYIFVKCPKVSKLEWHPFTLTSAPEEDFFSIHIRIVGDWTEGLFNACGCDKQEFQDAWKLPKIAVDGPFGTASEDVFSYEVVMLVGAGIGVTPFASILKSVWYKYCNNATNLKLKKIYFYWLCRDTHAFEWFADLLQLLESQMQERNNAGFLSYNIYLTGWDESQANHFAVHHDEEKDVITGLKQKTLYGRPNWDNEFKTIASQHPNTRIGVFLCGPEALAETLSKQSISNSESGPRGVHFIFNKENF

z-score, inactive:
CCC(CC)C(O)C1C=CC2C(=O)NC(=O)C2N1Nc1ccc(Cl)cc1Cl (stereo not given) -0.017
C=C(CCCC)/C(=C/C[C@@H](OC(=O)c1ccncc1)c1ccc(OCCO)cc1)c1cc(C(=O)OC)ccc1OC -1.61
CO[C@H]1O[C@H](CO)[C@@H](OC(=O)Nc2cccc(F)c2)[C@H](OC(=O)Nc2ccccc2)[C@@H]1OC(=O)Nc1ccccc1 -1.12
C=C(COC)C(=O)CC[C@@H](OC(C)=O)c1ccc(CO)o1 0.663
COC(=O)[C@H](Cc1ccccc1)N1CC2=C[C@@H](C3CC3)n3c(=O)n(C)c(=O)n3[C@H]2[C@@H]1[C@@H](O)Cc1ccccc1 -0.813
C=C[C@H](CO[Si](CC)(CC)CC)N(Cc1ccc(OC(C)=O)c(OC)c1)S(=O)(=O)c1ccc(Br)cc1 -2
C=CCOC(=O)[C@H]1[C@@H]2C(=O)O[C@@H](c3ccccc3)[C@@H](c3ccccc3)N2[C@@H](c2ccc(OCCOC(=O)[C@H]3C[C@H]4C(=O)N[C@@H](CCCCNC(C)=O)C(=O)N4[C@H]3c3ccc(O)cc3)cc2)[C@]12C(=O)Nc1ccc(I)cc12 1.36
CC(C)C(O)C1C=CC2C(=O)NC(=O)C2N1Nc1ccc(Cl)cc1Cl (stereo not given) -0.714
COc1ccc([Si](C)(C)[C@H]2[C@H](CCO)O[C@@]3(C(=O)N(Cc4ccc(N(C=O)c5ccccc5)cc4)c4ccccc43)[C@@H]2C)cc1 0.118
CC(C)C(O)C1C=CC2C(=O)N(c3ccccc3)C(=O)C2N1Nc1ccc([N+](=O)[O-])cc1 (stereo not given) -0.59

From PubChem BioAssay
